Data reported in PubChem BioAssay (NCI).
“And” between values parts separate entries of the source, which are not always exact repeats. Equal entries are not always repeated. This is part of a sample that, as a whole, favours compounds with a hit. Of some 83,000 tested, about 20% had one in any assay.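 The test compound was applied at a single concentration to cells in 96-well plates for 48 hours, and percent growth was recorded.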 A number with no mark means an inactive call. The source made the active and inactive calls. The calls were made as follows: active = growth percent below 10; inactive = the rest.

System: MDA-MB-468 breast
Experiment: NCI-60 one-dose screen, 48 h (100 = growth as untreated, 0 = no growth, -100 = all killed)
Conditions: 10 µM unless noted

Question: With `Cn1cc(-c2nc(-c3c[nH]c4ccccc34)cs2)c2cccnc21` as the molecule, how does the growth read?
Answer: -12.5% (active)

Question: Which growth does the source give for `COc1ccc(C(=O)CSc2nnc(-c3cc(-c4ccccc4)nc4ccccc34)o2)cc1` here?
Answer: 104%

Question: For `CCC(=O)Oc1ccc(OCc2ccccc2)cc1`, which growth is on record?
Answer: 104% and 118%

Question: `Cc1cc(Nc2ccc(C(=O)N3CCCC3)cc2)nc(NCCCNc2ccnc3cc(Cl)ccc23)n1` was tested. Which growth did it give?
Answer: 40%

Question: `Cc1cccc(CN(Nc2ccccc2)c2ccccc2)n1` was tested. Which growth did it give?
Answer: 94.9%
